IDE exosite FP: exo-site inhibitors of human IDE, primary screen, biochemical, fluorescence anisotropy, probe displacement; purified IDE, FL-6b probe fluorescence polarization; active compounds read low; z-score at 20 µM; actives 6.3% (n = 17,000);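 active = z-score of -3 or lower, meaning strong loss of probe binding signal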;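 also: His-tagged human IDE residues 42-1019 made in E. coli with 30 nM FL-6b probe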
Target sequence (P14735 42-1019 limits assumed): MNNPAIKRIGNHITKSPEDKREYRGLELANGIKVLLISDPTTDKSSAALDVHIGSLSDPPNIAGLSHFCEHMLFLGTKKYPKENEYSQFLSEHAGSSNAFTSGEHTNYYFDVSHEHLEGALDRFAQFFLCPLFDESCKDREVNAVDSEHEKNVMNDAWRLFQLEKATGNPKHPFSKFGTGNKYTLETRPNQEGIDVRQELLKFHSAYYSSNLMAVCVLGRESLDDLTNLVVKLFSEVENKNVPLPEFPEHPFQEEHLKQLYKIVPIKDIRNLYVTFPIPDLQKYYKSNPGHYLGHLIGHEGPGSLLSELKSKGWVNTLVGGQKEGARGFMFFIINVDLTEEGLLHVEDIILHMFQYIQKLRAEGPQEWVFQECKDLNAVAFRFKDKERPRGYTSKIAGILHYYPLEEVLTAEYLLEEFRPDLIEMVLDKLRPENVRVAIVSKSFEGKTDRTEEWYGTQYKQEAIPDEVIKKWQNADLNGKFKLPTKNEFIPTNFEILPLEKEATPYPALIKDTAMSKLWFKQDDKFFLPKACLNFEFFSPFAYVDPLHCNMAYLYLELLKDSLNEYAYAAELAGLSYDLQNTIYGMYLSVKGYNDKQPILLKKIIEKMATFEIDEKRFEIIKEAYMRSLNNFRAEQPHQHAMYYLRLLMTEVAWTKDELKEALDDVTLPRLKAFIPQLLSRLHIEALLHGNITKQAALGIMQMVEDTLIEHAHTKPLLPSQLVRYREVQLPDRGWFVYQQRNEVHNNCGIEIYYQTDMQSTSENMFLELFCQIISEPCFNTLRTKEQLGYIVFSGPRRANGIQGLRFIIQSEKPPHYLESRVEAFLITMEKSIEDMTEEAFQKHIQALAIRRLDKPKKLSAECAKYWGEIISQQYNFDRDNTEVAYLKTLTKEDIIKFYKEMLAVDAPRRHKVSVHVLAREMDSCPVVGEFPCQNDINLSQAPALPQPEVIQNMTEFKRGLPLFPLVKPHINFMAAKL
A number is an active result; n = inactive. This excerpt belongs to a sample that is enriched for hits.

SMILES	IDE exosite FP
O=C(C1CC1)N1CC(=O)N2[C@H](CO)[C@@H](c3ccc(C#Cc4cccc(F)c4)cc3)[C@@H]2C1	-5.7
COc1ccc(C#Cc2ccc([C@@H]3[C@@H](CO)N4C(=O)CN(C(=O)c5ccncc5)C[C@@H]34)cc2)cc1	n
COc1cccc(-c2ccc([C@@H]3[C@H](CO)N4CCCCN(S(=O)(=O)c5cn(C)cn5)C[C@@H]34)cc2)c1	-11
C/C=C/c1ccc([C@@H]2[C@@H](C#N)N(C(=O)Cc3ccccn3)[C@@H]2CO)cc1	n
COc1ccccc1NC(=O)N1CCCCN2[C@H](C1)[C@@H](c1ccc(-c3ccc(C)cc3)cc1)[C@@H]2CO	n
O=C(c1cnccn1)N1CC(=O)N2[C@H](C1)[C@@H](c1ccc(-c3ccc(F)cc3)cc1)[C@@H]2CO	n
O=C(C1CCCC1)N1CC(=O)N2[C@H](CO)[C@@H](c3ccc(C#CC4CCCC4)cc3)[C@H]2C1	n
O=C(NC1CCCC1)N1CC(=O)N2[C@H](CO)[C@H](c3ccc(-c4ccccc4)cc3)[C@@H]2C1	-5.7
COc1ccccc1C#Cc1ccc([C@H]2[C@H]3CN(S(C)(=O)=O)CCCCN3[C@H]2CO)cc1	-9.83
CN(C)C(=O)c1cccc(-c2ccccc2[C@@H]2[C@H](C#N)N(C(=O)C3CCC3)[C@H]2CO)c1	n
Cc1cccc(-c2ccc([C@@H]3[C@@H](CO)N4C(=O)CN(C(=O)c5ccccc5)C[C@H]34)cc2)c1	n
O=C1CN(S(=O)(=O)c2ccccc2)C[C@H]2[C@@H](c3ccc(C#CCc4ccccc4)cc3)[C@@H](CO)N12	n
COc1ccc(C(=O)Nc2ccc3c(c2)C(=O)N(C)[C@H]2CC[C@H](CC(=O)NCC4CC4)O[C@@H]2CO3)cc1	n
CO[C@H]1CN(C)C(=O)c2ccc(NC(=O)c3nc4ccccc4s3)cc2OC[C@@H](C)N(Cc2cccnc2)C[C@H]1C	n
CCCC#Cc1ccc([C@@H]2[C@@H](CO)N3C(=O)CN(S(=O)(=O)Cc4ccccc4)C[C@@H]23)cc1	n
CCCC#Cc1ccc([C@@H]2[C@@H](CO)N3CCCCN(C(=O)NC4CCCC4)C[C@H]23)cc1	-4.9
C[C@H]1CN([C@@H](C)CO)C(=O)CCCn2nncc2CO[C@@H]1CN(C)C(=O)c1cc(-c2ccccc2)on1	n
Cc1cccc(-c2ccc([C@@H]3[C@@H](CO)N4CCCCN(CCC(F)(F)F)C[C@H]34)cc2)c1	n
CN1C(=O)c2cc(NS(C)(=O)=O)ccc2OC[C@@H]2O[C@@H](CC(=O)N3CCOCC3)CC[C@@H]21	-5.1
CCCC#Cc1ccc([C@H]2[C@H]3CN(S(C)(=O)=O)CCCCN3[C@H]2CO)cc1	n
CO[C@@H]1CN(C)C(=O)c2cc(NC(=O)c3ccc(Oc4ccccc4)cc3)ccc2OC[C@@H](C)NC[C@@H]1C	-11
CCC(=O)N1CC(=O)N2[C@H](CO)[C@@H](c3ccc(C#Cc4cccnc4)cc3)[C@H]2C1	n
C[C@@H]1CN([C@H](C)CO)C(=O)c2ccccc2-c2ccccc2CO[C@H]1CN(C)S(=O)(=O)c1cccs1	n
C[C@@H]1CN([C@@H](C)CO)C(=O)c2c(c3ccccc3n2C)-c2ccccc2CO[C@H]1CN(C)C(=O)NC1CCCCC1	n
CCN1CC(=O)N2[C@H](C1)[C@@H](c1ccc(-c3ccccc3F)cc1)[C@@H]2CO	n
SMILES	IDE exosite FP
OC[C@@H]1[C@H](c2ccc(-c3cccnc3)cc2)[C@@H]2CN(CC3CC3)CCCCN12	n
CN(C[C@@H]1[C@H](c2ccccc2)[C@H](CO)N1Cc1ccccn1)S(C)(=O)=O	n
COc1ccc2c3c([nH]c2c1)[C@H](CO)N(Cc1cccc(F)c1)CC31CCN(C(C)=O)CC1	-6.64
O=C(Nc1ccccc1)N1CC(=O)N2[C@H](CO)[C@H](c3ccc(-c4ccc(F)cc4)cc3)[C@@H]2C1	n
OC[C@H]1[C@@H](c2ccc(-c3ccccc3)cc2)[C@H]2CN(Cc3cncnc3)CCCCN21	n
COc1cccc(-c2ccc([C@H]3[C@H]4CN(C(=O)C5CCOCC5)CC(=O)N4[C@H]3CO)cc2)c1	n
COCC(=O)N1CCCCN2[C@H](CO)[C@H](c3ccc(-c4ccccc4)cc3)[C@H]2C1	n
COc1cccc(C#Cc2ccc([C@H]3[C@H]4CN(S(=O)(=O)c5ccccc5C)CC(=O)N4[C@H]3CO)cc2)c1	n
O=C(CCN1CCCCC1)N[C@H]1CC[C@H](CC(=O)N2CCC(Cc3ccccc3)CC2)O[C@@H]1CO	n
COc1ccc(NC(=O)N(C)C[C@H]2OCCCC[C@@H](C)Oc3ccc(NC(=O)c4ccncc4)cc3C(=O)N([C@@H](C)CO)C[C@@H]2C)cc1	n
C/C=C/c1ccc([C@@H]2[C@@H](CNC(=O)CC3CC3)N(C(=O)CC)[C@H]2CO)cc1	n
CCS(=O)(=O)N1CC(=O)N2[C@H](CO)[C@@H](c3ccc(C4=CCCCC4)cc3)[C@@H]2C1	n
O=C(C[C@@H]1CC[C@H]2[C@@H](COC[C@@H](O)CN2C(=O)c2cccnc2)O1)NCC1CC1	n
N#C[C@H]1[C@@H](c2ccccc2C2=CCCCC2)[C@@H](CO)N1C(=O)NC1CCCC1	n
O=C(C1CCOCC1)N1CC(=O)N2[C@H](C1)[C@@H](c1ccc(Br)cc1)[C@@H]2CO	n
N#C[C@@H]1[C@@H](c2ccc(C#CC3CCCCC3)cc2)[C@H](CO)N1C(=O)Nc1ccc(F)cc1	n
COc1ccc(C(=O)Nc2ccc3c(c2)C(=O)N(C)[C@H]2CC[C@@H](CC(=O)NCC4CC4)O[C@@H]2CO3)cc1	n
O=C(Nc1ccccc1F)N1CCCCN2[C@H](CO)[C@@H](c3ccc(C#Cc4cccnc4)cc3)[C@H]2C1	n
CCCNC(=O)N1CC(=O)N2[C@@H](CO)[C@H](c3ccc(C#Cc4cccc(F)c4)cc3)[C@@H]2C1	-9.2
N#C[C@@H]1[C@H](c2ccccc2)[C@H](CO)N1S(=O)(=O)Cc1ccccc1	n
CCS(=O)(=O)N[C@H]1CC[C@H](CC(=O)NCc2ccc(Cl)cc2)O[C@H]1CO	n
Cc1cccc(-c2ccccc2[C@H]2[C@@H](C#N)N(c3ncc(-c4ccccc4)s3)[C@@H]2CO)c1	n
O=C(c1ccc2c(c1)OCO2)N1CC(=O)N2[C@@H](CO)[C@H](c3ccc(C#Cc4ccccc4)cc3)[C@@H]2C1	-4.32
COc1ccccc1-c1ccccc1[C@@H]1[C@@H](C#N)N(C(=O)C2CC2)[C@@H]1CO	n
O=C(NC1CCCC1)N1CC(=O)N2[C@@H](CO)[C@H](c3ccc(/C=C/c4ccccc4)cc3)[C@@H]2C1	-6.5
SMILES	IDE exosite FP
O=C(Nc1cccc(F)c1)N1CC(=O)N2[C@@H](CO)[C@@H](c3ccc(-c4ccccc4F)cc3)[C@@H]2C1	n
O=C(C[C@@H]1CC[C@H](NS(=O)(=O)c2ccccc2F)[C@H](CO)O1)NCCCN1CCOCC1	n
C/C=C/c1ccc([C@H]2[C@@H](CO)N3C(=O)CN(Cc4ccc(C)cc4)C[C@H]23)cc1	n
COc1ccccc1-c1ccccc1[C@@H]1[C@H](C#N)N(C(=O)CN(C)C)[C@H]1CO	n
CCCC#Cc1ccc([C@@H]2[C@H]3CN(S(C)(=O)=O)CCCCN3[C@H]2CO)cc1	n
O=C(Nc1ccccc1F)N1CC(=O)N2[C@H](CO)[C@H](c3ccc(C#Cc4ccc(F)cc4)cc3)[C@H]2C1	n
CCN1CC(=O)N2[C@H](CO)[C@@H](c3ccc(-c4cccnc4)cc3)[C@H]2C1	n
COc1ccc(C#Cc2ccc([C@H]3[C@@H](CO)N4C(=O)CN(C(=O)c5ccncc5)C[C@@H]34)cc2)cc1	n
CN1CCN(C(=O)C[C@@H]2CC[C@H]3[C@@H](COC[C@H](O)CN3C(=O)Nc3ccc4c(c3)OCO4)O2)CC1	n

Compound activity: PubChem BioAssay, Broad Institute
